Assay outcomes as filed in PubChem.
Compounds with a hit are over-represented: about 1.2% of the library has one in this group of screens.
GRK2 inh = compounds blocking aptamer binding on GRK2 – biochemical, human GRK2, bead flow cytometry, HTS, primary screen; inhibition of aptamer binding, % at 10 µM; FAM-aptamer displacement from GRK2; Beta-adrenergic receptor kinase 1 (Homo sapiens), P25098; 330,000 compounds, 0.59% hits;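 active = inhibition of aptamer binding above 40%, roughly 3 SD of noise, on plates passing a quality check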;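 note: median bead fluorescence of bound FAM aptamer so fluorescent compounds give negative values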
Target sequence (P25098 whole entry, looked up): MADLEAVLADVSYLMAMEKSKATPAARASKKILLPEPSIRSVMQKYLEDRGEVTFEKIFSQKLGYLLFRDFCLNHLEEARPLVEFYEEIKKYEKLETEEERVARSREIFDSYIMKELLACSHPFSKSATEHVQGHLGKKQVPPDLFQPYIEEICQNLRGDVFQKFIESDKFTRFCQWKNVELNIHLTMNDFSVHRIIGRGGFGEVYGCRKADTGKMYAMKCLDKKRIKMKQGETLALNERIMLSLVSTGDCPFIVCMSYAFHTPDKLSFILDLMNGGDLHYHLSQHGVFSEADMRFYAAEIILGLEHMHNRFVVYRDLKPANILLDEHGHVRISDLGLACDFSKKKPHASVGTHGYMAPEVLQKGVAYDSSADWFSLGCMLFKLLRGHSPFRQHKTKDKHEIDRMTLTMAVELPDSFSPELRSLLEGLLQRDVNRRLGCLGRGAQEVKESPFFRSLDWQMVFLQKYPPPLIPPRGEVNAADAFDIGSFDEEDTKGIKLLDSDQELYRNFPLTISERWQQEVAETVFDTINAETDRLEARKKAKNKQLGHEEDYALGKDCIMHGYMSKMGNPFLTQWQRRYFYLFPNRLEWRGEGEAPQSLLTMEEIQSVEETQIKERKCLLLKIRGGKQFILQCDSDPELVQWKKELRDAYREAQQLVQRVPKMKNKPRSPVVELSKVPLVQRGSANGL
Platelet DG rel = inhibitors of platelet dense granule secretion, primary screen, cell-based, MLPCN, human platelets; human platelet-rich plasma, SFLLRN dense granule ATP release, luminescence; inhibition, %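 (compounds screened at 7.5 µM in platelet-rich plasma)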; 300,000 compounds, 0.22% hits;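 active = mean replicate score, as percent of positive control, at or above 50; inconclusive = mean below 50 but at least one replicate at or above 50; inactive = mean and every replicate below 50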
NTR1 agonist = agonists of human NTR1, primary screen, imaging, U2OS cells, beta-arrestin-GFP, high content; 330,000 compounds, 0.17% hits; NTR1-U2OS beta-arrestin-GFP spot imaging, agonist mode; activation, % at 20 µM; Neurotensin receptor type 1 (Homo sapiens), P30989;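 active = activation at or above 40% of the spot to cytoplasm intensity ratio, with at least 20 cells analyzed; inconclusive = wells under 20 cells, flagged as cytotoxic or low count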;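 note: 0% = DMSO without peptide and 100% = 100 nM NTR1 peptide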
MIN6 prolif = inducers of MIN6 beta-cell proliferation, primary screen, ATP luminescence, uHTS; proliferation, % at 10 µM; 330,000 compounds, 0.29% hits; AID 2380, 2010; MIN6 cells proliferation, ATPlite luminescence, 48 h; cells starved in 0.2% serum; 100% = growth in 10% serum;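 active = compounds whose signal lies at least 3.5 SD above the mean of all wells on their plate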;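 note: 0% = DMSO-treated cells in low-serum medium and 100% = 10% serum control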
GRK2 inh confirm = GRK2 aptamer-displacing inhibitors, retest, confirmation, biochemical, cherry pick 1, bead flow cytometry; shares compounds with GRK2 inh; bead-bound GRK2, FAM-aptamer displacement; aptamer displacement, % at 10 µM; 2,000 compounds, 4% hits; AID 504451, 2011;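 active = aptamer displacement above 40%, near three times the noise of non-fluorescent compounds, on plates passing quality checks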;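 note: negative values mostly reflect intrinsic compound fluorescence rather than true enhancement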
Aptamer quench 1 = counter-screen for GRK2 aptamer inhibitors: fluorescent aptamer quenchers | shares compounds with GRK2 inh | Fluorescent RNA aptamer beads, quenching, flow cytometry; stronger effect = higher value | fluorescence change (kMESF span), kMESF (test concentration not listed) | 110 tested, under 10 active | AID 504521;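 active = compounds whose bead fluorescence drops by more than 37 kMESF across the dose range, marking them as dye quenchers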
FAM quench CP1 = counter-screen for GRK2 aptamer inhibitors: fluorescent aptamer quenchers. shares compounds with GRK2 inh. Carboxyfluorescein RNA aptamer on beads, flow cytometry quenching; stronger effect = lower value. fluorescence response (% of DMSO), % at 10 µM. 2,000 tested, under 10 active. AID 504580;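 active = compounds that quench the bead-bound fluorescent RNA probe, cutting fluorescence to under half of the solvent control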;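 note: counterscreen run without GRK2 so only probe quenching by compound is measured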
GRK2 CP2 = GRK2 aptamer-displacing inhibitors, hit retest, confirmation, biochemical, cherry pick 2, bead flow cytometry. 360 tested, under 10 active. shares compounds with GRK2 inh. bead-bound GRK2, FAM-aptamer displacement. inhibition of aptamer binding, % at 10 µM;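 active = inhibition of aptamer binding above 40%, about triple the noise seen with nonglowing compounds, on plates passing quality control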;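 note: negative values mostly come from compounds that fluoresce themselves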
Aptamer quench3 = fluorescence quenching of FAM-labeled RNA aptamer, dose response, artefact control for GRK2 aptamer inhibitor project, biochemical, flow cytometry, cherry pick 2. change in fluorescence (kMESF span), kMESF (test concentration not listed). shares compounds with GRK2 inh. 25 tested, under 10 active. Streptavidin beads;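 active = compounds quenching the bead-bound labeled aptamer, with fluorescence dropping by more than 37 kMESF over the dose range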
FAM quench SP = quenches fluorescent RNA aptamer, GRK2 hit artifact; shares compounds with GRK2 inh; carboxyfluorescein RNA aptamer beads, flow cytometry quenching; stronger effect = lower value; fluorescence response vs DMSO, % at 10 µM; 360 tested, under 10 active; AID 588494;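 active = response vs DMSO under 50%, meaning signal dropped by over half, treated as fluorescence quencher; inconclusive = no clear call, values can overlap the other calls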;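 note: labelled aptamer on streptavidin beads without GRK2 as a quench counter-screen; 100% = bead fluorescence of DMSO wells and lower means quenching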
FAM quench DR = quenchers of FAM-labeled RNA aptamer fluorescence, dose response, artefact control for GRK2 aptamer binding project, biochemical, powder set 1, flow cytometry; shares compounds with GRK2 inh; Bead-bound FAM RNA aptamer fluorescence quenching; stronger effect = lower value; fluorescence ratio to DMSO, % at 11.1 µM; 35 tested, under 10 active; AID 588496, 2011;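 active = compounds that dim the fluorescent label, raw bead signal shifting by over 33 units between lowest and highest dose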
An asterisk follows results filed as active; ? = inconclusive; . = no result shown.

SMILES | GRK2 inh | Platelet DG rel | NTR1 agonist | MIN6 prolif | GRK2 inh confirm | FAM quench CP1 | others
CCCNC(=O)C(Cc1ccccc1F)NC(=O)c1ccccn1 (configuration not stated) | 86.0* | . | 1.9 | 2.4 | 1.4 | 96.4 | GRK2 CP2=2.5;FAM quench SP=100.0
Cc1ccc(C)c(-n2ccnc2SCC(=O)c2c(N)n(C3CC3)c(=O)[nH]c2=O)c1 | 0.0 | . | 5.4 | -0.2 | . | .
CC(C)CNC(=O)CSc1nc2nn(-c3ccccc3)c(=O)c-2c2n1CCCCC2 | 39.0 | 6.4 | 1.1 | -3.0 | -4.2 | 99.1
CCN1/C(=C/C=C/C=C/C=C/c2sc3ccccc3[n+]2CC)Sc2ccccc21 | 22.0 | 0.5 | 2.2 | -5.0 | . | .
Cn1c(CCC(N)=O)nnc1SCC(=O)Nc1ccccc1C(=O)NC1CC1 | 75.0* | . | 6.1 | -4.5 | -16.7 | 98.3
C=C(C)C(=O)Nc1cccc(C2=NOC3(C2)C[C@@H](C(N)=O)N(C(=O)C(=C)C)C3)c1 (some centres not stated) | 75.0* | -1.6 | 0.9 | -0.5 | 43.2* | 101.2 | Aptamer quench 1=-0.7
CCc1ccccc1NC(=O)CCS(=O)(=O)c1ccc2c(c1)CCCN2C(C)=O | 61.0* | -12.7 | -1.0 | -1.5 | 1.1 | 99.9 | GRK2 CP2=17.2;FAM quench SP=100.0
Cc1nn(-c2ccccc2)c2c1C(=O)N(Cc1ccccc1)C(=O)C(C)(C)C2 | 44.0* | 8.8 | 1.8 | -3.5 | -0.8 | 95.0
Cc1ccc(C(=O)Nc2cccc(C(=O)NCc3ccccc3)c2)cc1 | 0.0 | -11.6 | 0.9 | -0.4 | 1.6 | 101.7
COc1cc(/C=N/Nc2nc3ccccc3s2)cc([N+](=O)[O-])c1O | 68.0* | 11.8 | 2.0 | -3.4 | 2.0 | 98.5
Cc1ccc(C(=O)CSc2nnc(C3CC3)n2C2CC2)s1 | 2.0 | . | -2.4 | -1.4 | . | .
CCOC(=O)NS(=O)(=O)c1ccc(CCNC(=O)c2cc(C)on2)cc1 | 0.0 | 19.1 | 1.4 | 0.0 | . | .
CC(C)(C)c1ccc(OCC(O)CN2CCCC2)cc1 (configuration not stated) | 0.0 | 2.3 | 1.9 | -2.3 | . | .
Cc1cc(C)c(NC(=O)CN2C(=O)NC3(CCCCC3)C2=O)c(Cl)c1 | 83.0* | -4.0 | 1.5 | -1.7 | 2.9 | 96.2
COc1cccc(CNC(=O)C(=O)NCC2OCCCN2S(=O)(=O)c2cc(C)ccc2C)c1 (configuration not stated) | 0.0 | -7.7 | -0.9 | -2.9 | . | .
S=C(N/N=C/c1ccco1)NC1CC2CCC1C2 (configuration not stated) | 2.0 | -0.4 | 0.5 | 1.1 | . | .
COCCCNc1nc(N)c([N+](=O)[O-])c(NCc2ccccc2)n1 | 0.0 | 1.9 | -0.9 | 0.3 | . | .
C[C@@H]1CN(C(=O)c2cc(COc3cccc(C(F)(F)F)c3)on2)C[C@H](C)O1 | 6.0 | -24.7 | 1.5 | -1.1 | . | .
CN(C(=O)CCN1C(=O)/C(=C/c2ccccc2)SC1=S)C1CCS(=O)(=O)C1 (configuration not stated) | 72.0* | -4.3 | 0.0 | -0.5 | 0.4 | 99.0
Cc1csc2ncnc(N3CCN(C(=S)Nc4ccc(F)cc4F)CC3)c12 | 3.0 | 11.3 | 2.3 | -3.9 | . | .
O=C(CCCCCN1C(=O)[C@@H]2Cc3ccccc3CN2C1=O)Nc1cccc(F)c1 | 0.0 | 6.0 | 2.2 | 1.2 | 2.5 | 95.8
CNC(=O)CSc1nc2nn(-c3ccccc3)c(=O)c-2c2n1CCCCC2 | 4.0 | -7.4 | 2.7 | -1.6 | . | .
O=C(c1ccccc1)c1c2c(cc3sc4ccccc4[n+]13)-c1cccc3cccc-2c13 | 76.0* | . | . | . | 69.8* | 110.4 | Aptamer quench 1=-5.5
Oc1c(Br)cc(Br)cc1C=NCc1ccc(F)cc1 | 41.0* | -10.9 | 4.6 | -5.2 | 5.6 | 97.4
CCN(CC)S(=O)(=O)c1ccc2c(c1)N(CC(=O)Nc1ccc(NC(C)=O)cc1)C(=O)CO2 | 1.0 | 0.0 | 0.5 | 0.4 | . | .
SMILES | GRK2 inh | Platelet DG rel | NTR1 agonist | MIN6 prolif | GRK2 inh confirm | FAM quench CP1 | others
O=C(NN1CCOCC1)c1ccc(Br)s1 | 69.0* | 0.3 | 3.3 | 0.0 | 0.3 | 101.7
COc1ccc([C@@H]2CC(=O)c3c(O)cc(O[C@@H]4O[C@H](CO[C@@H]5O[C@@H](C)[C@H](O)[C@@H](O)[C@H]5O)[C@@H](O)[C@H](O)[C@H]4O)cc3O2)cc1O | 56.0* | -1.8 | -0.5 | 0.0 | 8.5 | 111.0
CCOC(=O)COc1ccc2nsnc2c1 | 5.0 | 3.4 | 0.1 | 0.0 | . | .
COc1cc(/C=N/NC(=O)C(NC(=O)c2ccccc2)c2n[nH]c(=O)c3ccccc23)ccc1OCC(N)=O (configuration not stated) | 2.0 | 13.0 | 0.2 | -0.6 | . | .
COc1ccccc1/C=C/C(=O)OCC(=O)N1CCc2ccccc21 | 95.0* | . | -1.3 | -2.1 | -3.8 | 101.8
Cc1nc2sccn2c(=O)c1S(=O)(=O)NCc1ccccc1Cl | 2.0 | -12.6 | -0.8 | 6.7 | . | .
Cc1cc2ccccc2n1CCNC(=O)c1cccs1 | 98.0* | -1.2 | -0.9 | -3.9 | 80.6* | 88.2 | Aptamer quench 1=27.9;FAM quench DR=100.0
Cc1ccc(N(Cc2cc3ccc(C)cc3[nH]c2=O)C(=O)c2ccco2)c(C)c1 | 3.0 | 6.8 | 4.6 | -3.3 | . | .
O=C(CSc1nc(=O)n(CCN2CCOCC2)c2c1CCCC2)Nc1ccc(F)cc1F | 0.0 | 15.0 | -0.4 | 2.6 | . | .
Cc1cc(C)c2[nH]c(=O)c(CN(Cc3cccnc3)C(=S)NCCCN(C)C)cc2c1 | 2.0 | 10.1 | 2.8 | 1.1 | . | .
CCc1cccc(NC(=O)CCS(=O)(=O)c2ccc(Br)cc2)c1 | 93.0* | -1.9 | 0.3 | 1.2 | 72.8* | 95.8 | Aptamer quench 1=6.4;Aptamer quench3=1.4
O=C(CCS(=O)(=O)c1ccc(Br)cc1)NCCc1ccccc1 | 70.0* | . | -0.3 | 3.7 | 42.9* | 100.5 | Aptamer quench 1=-0.7;Aptamer quench3=-0.9
Cc1cccc2c(C(=O)n3cccn3)cc(-c3ccccc3Cl)nc12 | 3.0 | -6.1 | -0.5 | -4.0 | -0.5 | 98.1
Cc1cc(NC(=O)CN2C(=O)N(C)C3(CCCCC3)C2=O)ccc1Br | 0.0 | . | 5.1 | -1.0 | . | .
COc1cc(C(=O)O)ccc1OCc1ccncc1 | 0.0 | 0.1 | 0.0 | -0.4 | . | .
